According to the supplement of paper PMC12282887:
± gives the standard deviation of the averaged measurements.

System: E. coli BW25113 micFp lux reporter
Assay: promoter activity interaction Z-score (Lux/OD deviation from empty-vector control); higher = stronger promoter induction by the compound
Procedure: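 E. coli BW25113 (wild type or ΔmarA/ΔsoxS/Δrob) carrying pTU175 luxCDABE promoter reporters was grown in LB in 384-well plates at 37°C with each of 94 compounds at 4 two-fold concentrations, in biological duplicates. Luminescence and OD600 were read every 30 min for 12 h and integrated as AUC over 8 h (0-8 h WT, 1-9 h mutants). Lux AUC was divided by OD AUC; the interaction score is the residual of a Huber robust fit of each promoter against the empty-vector control, then Z-transformed per promoter.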

Cc1c(N)nc([C@H](CC(N)=O)NC[C@H](N)C(N)=O)nc1C(=O)N[C@H](C(=O)N[C@H](C)[C@@H](O)[C@H](C)C(=O)N[C@H](C(=O)NCCc1nc(-c2nc(C(=O)NCCC[S+](C)C)cs2)cs1)[C@@H](C)O)[C@@H](OC1OC(CO)C(O)C(O)C1OC1OC(CO)C(O)C(OC(N)=O)C1O)c1cnc[nH]1 (stereo partly drawn) [Bleomycin]
promoter activity interaction Z-score (0.038 µg/ml, genetic background: wild type): -0.542 ± 0.065
promoter activity interaction Z-score (0.038 µg/ml, genetic background: ΔmarA): -0.018 ± 0.18
promoter activity interaction Z-score (0.038 µg/ml, genetic background: Δrob): -0.0145 ± 0.17
promoter activity interaction Z-score (0.038 µg/ml, genetic background: ΔsoxS): -0.239 ± 0.3
promoter activity interaction Z-score (0.076 µg/ml, genetic background: wild type): -0.384 ± 0.099
promoter activity interaction Z-score (0.076 µg/ml, genetic background: ΔmarA): -0.0986 ± 0.079
promoter activity interaction Z-score (0.076 µg/ml, genetic background: Δrob): -0.0358 ± 0.11
promoter activity interaction Z-score (0.076 µg/ml, genetic background: ΔsoxS): -0.0314 ± 0.21
promoter activity interaction Z-score (0.15 µg/ml, genetic background: wild type): -0.758 ± 0.17
promoter activity interaction Z-score (0.15 µg/ml, genetic background: ΔmarA): 0.0263 ± 0.051
promoter activity interaction Z-score (0.15 µg/ml, genetic background: Δrob): 0.317 ± 0.023
promoter activity interaction Z-score (0.15 µg/ml, genetic background: ΔsoxS): -0.34 ± 0.014
promoter activity interaction Z-score (0.3 µg/ml, genetic background: wild type): -0.844 ± 0.18
promoter activity interaction Z-score (0.3 µg/ml, genetic background: ΔmarA): -0.0349
promoter activity interaction Z-score (0.3 µg/ml, genetic background: Δrob): -0.227 ± 0.59
promoter activity interaction Z-score (0.3 µg/ml, genetic background: ΔsoxS): -1.55

CC(=O)N[C@H]1[C@@H](O[C@@H]2O[C@H](CC(O)[C@H]3O[C@@H](n4ccc(=O)[nH]c4=O)[C@H](O)[C@@H]3O)[C@H](O)[C@H](O)[C@H]2NC(=O)/C=C/CC(C)C)O[C@H](CO)[C@@H](N)[C@@H]1O (stereo partly drawn) [Tunicamycin]
promoter activity interaction Z-score (2.6 µg/ml, genetic background: wild type): 0.395 ± 0.012
promoter activity interaction Z-score (2.6 µg/ml, genetic background: ΔmarA): 0.0327 ± 0.17
promoter activity interaction Z-score (2.6 µg/ml, genetic background: Δrob): 0.0339 ± 0.11
promoter activity interaction Z-score (2.6 µg/ml, genetic background: ΔsoxS): 0.164 ± 0.031
promoter activity interaction Z-score (5.3 µg/ml, genetic background: wild type): 0.157 ± 0.33
promoter activity interaction Z-score (5.3 µg/ml, genetic background: ΔmarA): -0.0548 ± 0.095
promoter activity interaction Z-score (5.3 µg/ml, genetic background: Δrob): 0.115 ± 0.13
promoter activity interaction Z-score (5.3 µg/ml, genetic background: ΔsoxS): -0.136 ± 0.086
promoter activity interaction Z-score (10.6 µg/ml, genetic background: wild type): -0.104 ± 0.25
promoter activity interaction Z-score (10.6 µg/ml, genetic background: ΔmarA): 0.0656 ± 0.17
promoter activity interaction Z-score (10.6 µg/ml, genetic background: Δrob): 0.0163 ± 0.13
promoter activity interaction Z-score (10.6 µg/ml, genetic background: ΔsoxS): -0.276 ± 0.12
promoter activity interaction Z-score (21.1 µg/ml, genetic background: wild type): -0.663 ± 0.012
promoter activity interaction Z-score (21.1 µg/ml, genetic background: ΔmarA): -0.0908 ± 0.024
promoter activity interaction Z-score (21.1 µg/ml, genetic background: Δrob): -0.359 ± 0.073
promoter activity interaction Z-score (21.1 µg/ml, genetic background: ΔsoxS): -0.569 ± 0.028

NCCc1c[nH]c2ccc(O)cc12 [Serotonine]
promoter activity interaction Z-score (13.3 µg/ml, genetic background: wild type): -0.241 ± 0.065
promoter activity interaction Z-score (13.3 µg/ml, genetic background: ΔmarA): -0.0379 ± 0.032
promoter activity interaction Z-score (13.3 µg/ml, genetic background: Δrob): -0.00374 ± 0.19
promoter activity interaction Z-score (13.3 µg/ml, genetic background: ΔsoxS): -0.156 ± 0.27
promoter activity interaction Z-score (26.6 µg/ml, genetic background: wild type): 0.00853 ± 0.19
promoter activity interaction Z-score (26.6 µg/ml, genetic background: ΔmarA): 0.0453 ± 0.21
promoter activity interaction Z-score (26.6 µg/ml, genetic background: Δrob): 0.0253 ± 0.12
promoter activity interaction Z-score (26.6 µg/ml, genetic background: ΔsoxS): -0.0552 ± 0.27
promoter activity interaction Z-score (53.2 µg/ml, genetic background: wild type): -0.712 ± 0.14
promoter activity interaction Z-score (53.2 µg/ml, genetic background: ΔmarA): 0.105 ± 0.08
promoter activity interaction Z-score (53.2 µg/ml, genetic background: Δrob): -0.0954 ± 0.018
promoter activity interaction Z-score (53.2 µg/ml, genetic background: ΔsoxS): -0.396 ± 0.062
promoter activity interaction Z-score (106.3 µg/ml, genetic background: wild type): -0.289 ± 0.23
promoter activity interaction Z-score (106.3 µg/ml, genetic background: ΔmarA): 0.0717 ± 0.036
promoter activity interaction Z-score (106.3 µg/ml, genetic background: Δrob): -0.13 ± 0.074
promoter activity interaction Z-score (106.3 µg/ml, genetic background: ΔsoxS): -0.339 ± 0.011
